Test results reported in PubChem BioAssay (NCI).
About 79,000 compounds went through this panel and 15% of them were active in at least one assay; those are over-represented in the sample as a whole. The source made the active and inactive calls. No stated cut-off is given here; in the data, active means growth inhibition above about 70%; inactive means the rest.

What was measured:
[1] = NCI Yeast Anticancer Drug Screen. Data for the rad52 strain (AID 147);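 further: 0% = growth of vehicle-treated control cultures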; settings: S. cerevisiae rad52 mutant growth inhibition, stronger effect = higher value
Method in brief: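 Genetically altered yeast (DNA damage repair defect) treated with compound; inhibition calculated relative to vehicle.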

[2] = NCI Yeast Anticancer Drug Screen. Data for the wt1 strain (AID 149);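 further: 0% = growth of vehicle-treated wt1 cultures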; settings: S. cerevisiae wt1 strain (SPY 50644) growth inhibition, stronger effect = higher value
Method in brief: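 wt1 strain grown with compound or vehicle; inhibition taken from the growth difference.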

[3] = NCI Yeast Anticancer Drug Screen. Data for the rad50EPP+ strain (AID 151);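 further: 0% = growth of vehicle-treated control cultures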; settings: S. cerevisiae rad50 mutant strain, stronger effect = higher value
Method in brief: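 Strain rad50EPP+; compound exposure; % growth inhibition vs vehicle.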

[4] = NCI Yeast Anticancer Drug Screen. Data for the mgt1 strain (AID 153); settings: S. cerevisiae mgt1 mutant growth inhibition, stronger effect = higher value
Method in brief: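 Read-out: yeast growth inhibition vs vehicle control. Strain mgt1, drawn from a panel altered in DNA damage repair or cell cycle control.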

[5] = NCI Yeast Anticancer Drug Screen. Data for the rad50 strain (AID 155);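 further: 0% = growth of vehicle-only cultures of the same strain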; settings: S. cerevisiae rad50 strain growth inhibition, stronger effect = higher value
Method in brief: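 DNA repair mutant yeast, compound exposure, growth read-out; inhibition is taken relative to vehicle.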

[6] = NCI Yeast Anticancer Drug Screen. Data for the mec2-1 strain (AID 157); settings: S. cerevisiae mec2-1 strain, stronger effect = higher value
Method in brief: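 Cells of the genetically defined mec2-1 yeast strain are incubated with test compound. Inhibition of growth is calculated against vehicle-treated controls.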

[7] = NCI Yeast Anticancer Drug Screen. Data for the rad14 strain (AID 159);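 further: 0% = growth of vehicle-treated control cultures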; settings: S. cerevisiae rad14 strain growth inhibition, stronger effect = higher value
Method in brief: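 DNA repair-defective yeast, compound-exposed; % growth inhibition derived by comparison with vehicle-treated controls.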

[8] = NCI Yeast Anticancer Drug Screen. Data for the sgs1 mgt1 strain (AID 161);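 further: 0% = growth of cultures given vehicle only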; settings: S. cerevisiae sgs1 mgt1 strain, stronger effect = higher value
Method in brief: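 Inhibition of yeast growth, normalised to vehicle-treated controls, is reported for a strain bearing genetic alterations in DNA damage repair.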

[9] = NCI Yeast Anticancer Drug Screen. Data for the CLN2oe strain (AID 163);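 further: 0% = growth of vehicle-only control cultures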; settings: S. cerevisiae CLN2oe strain, stronger effect = higher value
Method in brief: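 Strain altered in cell-cycle control, incubated with compound; growth compared to solvent-treated controls.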

[10] = NCI Yeast Anticancer Drug Screen. Data for the cln2 rad14 strain (AID 165);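 further: 0% = growth equal to vehicle treated cultures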; settings: S. cerevisiae cln2 rad14 strain, stronger effect = higher value
Method in brief: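 The screen exposed genetically defined yeast (cln2 rad14) to test compounds and scored growth inhibition relative to vehicle-treated controls.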

[11] = NCI Yeast Anticancer Drug Screen. Data for the bub3 strain (AID 167); settings: S. cerevisiae bub3 mutant strain, stronger effect = higher value
Method in brief: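 In this screen, a yeast mutant lacking normal mitotic checkpoint function is challenged with compound. Relative growth versus vehicle gives the inhibition value.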

[12] = NCI Yeast Anticancer Drug Screen. Data for the wt2 strain (AID 169);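 further: 0% = growth of vehicle-treated yeast cultures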; settings: S. cerevisiae wt2 strain growth inhibition, stronger effect = higher value
Method in brief: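 Steps: yeast strain treated with compound; growth recorded; inhibition calculated relative to cultures given vehicle alone.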

[13] = NCI Yeast Anticancer Drug Screen. Data for the mlh1 strain (AID 171);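 further: 0% = growth of vehicle-treated control cultures of the same strain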; settings: S. cerevisiae mlh1 strain growth inhibition, stronger effect = higher value
Method in brief: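 Yeast screen: mutant strain plus compound, growth scored against vehicle control wells.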

[14] = NCI Yeast Anticancer Drug Screen. Data for the sgs1 strain (AID 173);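 further: 0% = growth of vehicle-only control cultures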; settings: S. cerevisiae sgs1 mutant, stronger effect = higher value
Method in brief: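 Inhibition of yeast growth served as the measure. The mutant strain was treated with each compound, and growth was normalised to cultures receiving vehicle alone.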

[15] = NCI Yeast Anticancer Drug Screen. Data for the mlh1 rad18 strain (AID 175); settings: S. cerevisiae mlh1 rad18 strain growth inhibition, stronger effect = higher value
Method in brief: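 Compound-treated yeast growth, normalised to vehicle controls. Strain bears defined DNA repair mutations.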

[16] = NCI Yeast Anticancer Drug Screen. Data for the rad18 strain (AID 177); settings: S. cerevisiae rad18 mutant growth inhibition, stronger effect = higher value
Method in brief: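 Inhibition values reflect reduced yeast growth compared with vehicle-treated controls, using a strain engineered with a DNA damage repair defect.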

[17] = at 5.0 µM (retest, dose inferred, filed as 0.5)
[18] = at 50.0 µM (retest, dose inferred, filed as 5.0)

Measured: growth inhibition

CC(CC/C(=N/O)c1ccccc1)(CC/C(=N\O)c1ccccc1)[N+](=O)[O-] (stereo unspecified)
inactive: [1]; at 1.2 µM 1% | [1]; at 3.7 µM 2% | [1]; at 11.0 µM -4% | [1]; at 33.0 µM 4% | [2]; at 1.2 µM -1% | [2]; at 3.7 µM -5% | [2]; at 11.0 µM -7% | [2]; at 33.0 µM 0% | [2]; at 100.0 µM 26% | [3]; at 1.2 µM -3% | [3]; at 3.7 µM 2% | [3]; at 11.0 µM -1% | [3]; at 33.0 µM 2% | [3]; at 100.0 µM 0% | [4]; at 1.2 µM -5% | [4]; at 3.7 µM -3% | [4]; at 11.0 µM -4% | [4]; at 33.0 µM -5% | [4]; at 100.0 µM 57% | [5]; at 1.2 µM 5% | [5]; at 3.7 µM 3% | [5]; [17] 4% | [5]; at 11.0 µM -1% | [5]; at 33.0 µM 4% | [5]; [18] 66% | [5]; at 50.0 µM 11.4% | [6]; at 1.2 µM -3% | [6]; at 3.7 µM -3% | [6]; [17] -11% | [6]; at 11.0 µM -5% | [6]; at 33.0 µM -5% | [6]; [18] 21% | [6]; at 100.0 µM 56% | [7]; at 1.2 µM -2% | [7]; at 3.7 µM 1% | [7]; at 11.0 µM -5% | [7]; at 33.0 µM -3% | [7]; at 100.0 µM 65% | [8]; [17] 0% | [8]; [18] 53% | [8]; at 50.0 µM 37% | [9]; at 1.2 µM -7% | [9]; at 3.7 µM -11% | [9]; at 11.0 µM -13% | [9]; at 33.0 µM -12% | [10]; [17] 2% | [10]; [18] 39% | [11]; at 1.2 µM -6% | [11]; at 3.7 µM -5% | [11]; [17] 8% | [11]; at 11.0 µM -9% | [11]; at 33.0 µM -9% | [11]; [18] 6% | [11]; at 100.0 µM 52% | [12]; at 1.2 µM -10% | [12]; at 3.7 µM -11% | [12]; at 11.0 µM -16% | [12]; at 33.0 µM -10% | [12]; at 100.0 µM 20% | [13]; at 1.2 µM -4% | [13]; at 3.7 µM -3% | [13]; at 11.0 µM -7% | [13]; at 33.0 µM -6% | [13]; at 100.0 µM 32% | [14]; at 1.2 µM -13% | [14]; at 3.7 µM 0% | [14]; at 11.0 µM -11% | [14]; at 33.0 µM -11% | [14]; at 100.0 µM 55% | [15]; [17] 5% | [15]; [18] 46% | [16]; at 1.2 µM 0% | [16]; at 3.7 µM -4% | [16]; at 11.0 µM -6% | [16]; at 33.0 µM 0%
active: [1]; at 100.0 µM 74% | [5]; at 100.0 µM 74% | [6]; at 50.0 µM 96.5% | [9]; at 100.0 µM 71% | [10]; at 50.0 µM 91.7% | [11]; at 50.0 µM 90.8% | [15]; at 50.0 µM 96.8% | [16]; at 100.0 µM 84%

O=C1c2cccc3cccc(c23)C(=O)N1O
inactive: [1]; at 1.2 µM -3% | [1]; at 3.7 µM 3% | [1]; at 11.0 µM 1% | [1]; at 33.0 µM 24% | [2]; at 1.2 µM 3% | [2]; at 3.7 µM -1% | [2]; at 11.0 µM 7% | [2]; at 33.0 µM 24% | [3]; at 1.2 µM -3% | [3]; at 3.7 µM -2% | [3]; at 11.0 µM -1% | [3]; at 33.0 µM 28% | [4]; at 1.2 µM -8% | [4]; at 3.7 µM 4% | [4]; at 11.0 µM 23% | [5]; at 1.2 µM 9% | [5]; at 3.7 µM 13% | [5]; [17] 13% | [5]; at 11.0 µM 13% | [5]; at 33.0 µM 54% | [6]; at 1.2 µM 5% | [6]; at 3.7 µM -5% | [6]; [17] 33% | [6]; at 11.0 µM 4% | [6]; at 33.0 µM 36% | [7]; at 1.2 µM 16% | [7]; at 3.7 µM 13% | [7]; at 11.0 µM 46% | [9]; at 1.2 µM 6% | [9]; at 3.7 µM 8% | [9]; at 11.0 µM 29% | [10]; at 50.0 µM 47.1% | [11]; at 1.2 µM 4% | [11]; at 3.7 µM 18% | [12]; at 1.2 µM 3% | [12]; at 3.7 µM 17% | [13]; at 1.2 µM -11% | [13]; at 3.7 µM -10% | [13]; at 11.0 µM 0% | [13]; at 33.0 µM 57% | [14]; at 1.2 µM 14% | [14]; at 3.7 µM 8% | [14]; at 11.0 µM 19% | [14]; at 33.0 µM 67% | [15]; [17] 23% | [16]; at 1.2 µM 6% | [16]; at 3.7 µM 3% | [16]; at 11.0 µM 13% | [16]; at 33.0 µM 41%
active: [1]; at 100.0 µM 84% | [2]; at 100.0 µM 86% | [3]; at 100.0 µM 89% | [4]; at 33.0 µM 81% | [4]; at 100.0 µM 95% | [5]; [18] 99% | [5]; at 50.0 µM 84.4% | [5]; at 100.0 µM 89% | [6]; [18] 98% | [6]; at 50.0 µM 87.3% | [6]; at 100.0 µM 94% | [7]; at 33.0 µM 92% | [7]; at 100.0 µM 97% | [8]; [17] 90% | [8]; [18] 98% | [8]; at 50.0 µM 90.3% | [9]; at 33.0 µM 92% | [9]; at 100.0 µM 99% | [10]; [17] 71% | [10]; [18] 98% | [11]; [17] 93% | [11]; at 11.0 µM 83% | [11]; at 33.0 µM 97% | [11]; [18] 98% | [11]; at 50.0 µM 83.3% | [11]; at 100.0 µM 98% | [12]; at 11.0 µM 92% | [12]; at 33.0 µM 98% | [12]; at 100.0 µM 99% | [13]; at 100.0 µM 90% | [14]; at 100.0 µM 91% | [15]; [18] 99% | [15]; at 50.0 µM 86.4% | [16]; at 100.0 µM 81%

COc1ccc(-c2cc(-c3cc(C)cc(Cl)c3O)nc3[nH]c(=S)[nH]c(=S)c23)cc1
inactive: [1]; at 1.2 µM 1% | [1]; at 3.7 µM 4% | [1]; at 11.0 µM 6% | [1]; at 33.0 µM 15% | [2]; at 1.2 µM 0% | [2]; at 3.7 µM -1% | [2]; at 11.0 µM 0% | [2]; at 33.0 µM 1% | [2]; at 100.0 µM 35% | [3]; at 1.2 µM 3% | [3]; at 3.7 µM -5% | [3]; at 11.0 µM -14% | [3]; at 33.0 µM -15% | [3]; at 100.0 µM -15% | [4]; at 1.2 µM -1% | [4]; at 3.7 µM -2% | [4]; at 11.0 µM -3% | [4]; at 33.0 µM 25% | [5]; at 1.2 µM 3% | [5]; at 3.7 µM 5% | [5]; [17] -32% | [5]; at 11.0 µM 6% | [5]; at 33.0 µM 11% | [5]; at 100.0 µM 57% | [6]; at 1.2 µM 0% | [6]; at 3.7 µM 0%
active: [1]; at 100.0 µM 72% | [4]; at 100.0 µM 94% | [5]; [18] 96% | [5]; at 50.0 µM 75.1%
